{"source": "PubChem BioAssay (NCATS)", "note": "Records with an inconclusive call do not appear. Where a call stands in place of a potency, no number is given. Active and inactive are the calls of the source. The call rests on the fitted dose curve; in most records, active means well fitted inhibition curve with a large enough effect; inconclusive means small, poorly fitted or top-dose-only effect; inactive means flat fitted curve, though single readings scatter. Potency means the concentration at half of the fitted maximal effect.", "data": [{"test_system": "Zika virus NS2B-NS3 protease", "assay": "Primary screen GU AMC qHTS for Zika virus inhibitors (AID 1347154); further: nearly all actives have a fitted effect of over 70% in size", "conditions": "Zika NS2B-NS3 unlinked protease, AMC fluorogenic substrate; series mostly up to 54.1 µM", "how_it_was_run": "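Unlinked Zika NS2B hydrophilic domain/NS3 protease domain noncovalent complex (25 nM final) in 10 mM Tris-HCl pH 8.0, 0.01% Tween 20, with AMC peptide substrate. Fluorescence (ex 340, em 450 nm) change over 15 min, room temperature; percent inhibition fitted to 4-parameter Hill equation.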", "values": [{"smiles": "CCC(=O)C(CCN(C)C)(c1ccccc1)c1ccccc1", "Potency": "inactive"}, {"smiles": "CC(C)C(Br)C(=O)NC(N)=O", "note": "(stereo not drawn)", "Potency": "inactive"}, {"smiles": "CCC(OC(C)=O)C(CC(C)NC)(c1ccccc1)c1ccccc1", "note": "(stereo not drawn)", "Potency": "inactive"}, {"smiles": "CCN(CC)C(C)C(=O)c1ccccc1", "note": "(stereo not drawn)", "Potency": "inactive"}, {"smiles": "COP(=S)(OC)Oc1ccc(Sc2ccc(OP(=S)(OC)OC)cc2)cc1", "Potency": "inactive"}, {"smiles": "O=C(CBr)Nc1ccc(Cl)cc1C(=O)c1ccccc1F", "Potency": "inactive"}, {"smiles": "C#C[C@]1(O)C=C[C@H]2[C@@H]3CCC4=CC(=O)CC[C@@H]4[C@H]3CC[C@@]21CC", "Potency": "inactive"}, {"smiles": "CC(Cc1ccccc1)NCCCCl", "note": "(stereo not drawn)", "Potency": "inactive"}, {"smiles": "COc1ccc(OC)c(CC(C)N)c1", "note": "(stereo not drawn)", "Potency": "inactive"}, {"smiles": "CCC(=O)O[C@H]1CC[C@H]2[C@@H]3CCC4=CC(=O)CC[C@]4(C)[C@H]3CC[C@]12C", "Potency": "inactive"}, {"smiles": "CCOC(=O)C(c1c(O)c2ccccc2oc1=O)c1c(O)c2ccccc2oc1=O", "Potency": "inactive"}, {"smiles": "CN1C[C@@H](NS(=O)(=O)N(C)C)C[C@@H]2c3cccc4c3c(cn4C)C[C@H]21", "Potency": "inactive"}, {"smiles": "COP(=S)(OC)Oc1ccc(S(N)(=O)=O)cc1", "Potency": "inactive"}, {"smiles": "CCOC(C(=O)OCCN(C)C)(c1ccccc1)c1ccccc1", "Potency": "inactive"}, {"smiles": "CC[C@H](O)C(C[C@H](C)N(C)C)(c1ccccc1)c1ccccc1", "Potency": "inactive"}, {"smiles": "CCC1(c2cccc(O)c2)CCCCN(C)C1", "note": "(stereo not drawn)", "Potency": "inactive"}, {"smiles": "COP(=O)(OC)OC=C(Cl)Cl", "Potency": "inactive"}, {"smiles": "CNC(C)Cc1ccccc1OC", "note": "(stereo not drawn)", "Potency": "inactive"}, {"smiles": "O=C(CCl)c1ccc(Cl)cc1Cl", "Potency": "inactive"}, {"smiles": "CCN(Cc1ccc(Cl)nc1)/C(=C/[N+](=O)[O-])NC", "Potency": "inactive"}, {"smiles": "N#Cc1nn(-c2c(Cl)cc(C(F)(F)F)cc2Cl)c(N)c1S(=O)C(F)(F)F", "note": "(stereo not drawn)", "Potency": "inactive"}, {"smiles": "COCC(=O)N(c1c(C)cccc1C)C(C)C(=O)OC", "note": "(stereo not drawn)", "Potency": "inactive"}, {"smiles": "C[N+]1(CCC(C(N)=O)(c2ccccc2)c2ccccc2)CCCCC1", "Potency": "inactive"}, {"smiles": "CC(C(O)c1ccccc1)N(C)C/C=C/c1ccccc1", "note": "(stereo not drawn)", "Potency": "inactive"}, {"smiles": "COc1cc(CC(C)N)c(OC)cc1Br", "note": "(stereo not drawn)", "Potency": "inactive"}, {"smiles": "Cc1c(Cl)c(=O)oc2cc(OP(=O)(OCCCl)OCCCl)ccc12", "Potency": "14.4 µM (active)"}, {"smiles": "CCO[C@H]1O[C@@H]2OC3(C)CC[C@H]4[C@H](C)CC[C@@H]([C@H]1C)[C@@]24OO3", "Potency": "inactive"}, {"smiles": "c1cc2c(c(N3CCNCC3)c1)OCCO2", "Potency": "inactive"}, {"smiles": "C[C@]12CC[C@H]3[C@@H](CCC4=CC(=O)CC[C@@]43C)[C@@H]1CC[C@@H]2C(=O)O", "Potency": "inactive"}, {"smiles": "CNC(C)Cc1ccc2c(c1)OCO2", "note": "(stereo not drawn)", "Potency": "inactive"}, {"smiles": "COc1cc(C[C@@H](C)N)c(OC)cc1Br", "Potency": "inactive"}, {"smiles": "CCS(=O)(=O)C(C)(C)S(=O)(=O)CC", "Potency": "inactive"}, {"smiles": "CCCN(CCC)CCc1c[nH]c2ccccc12", "Potency": "inactive"}, {"smiles": "CN1C2CCC(C)(C)C1CC(OC(=O)C(O)(c1cccs1)c1cccs1)C2", "note": "(stereo not drawn)", "Potency": "inactive"}, {"smiles": "C[C@]12CC[C@H]3[C@@H](CCC4=CC(=O)CC[C@@H]43)[C@@H]1CC[C@@H]2O", "Potency": "inactive"}, {"smiles": "C=CCOC(Cn1ccnc1)c1ccc(Cl)cc1Cl", "note": "(stereo not drawn)", "Potency": "inactive"}, {"smiles": "OC(c1ccccc1)(c1ccccc1)C1CCNCC1", "Potency": "inactive"}, {"smiles": "NC(=O)OCCCc1ccccc1", "Potency": "inactive"}]}]}
